# Measurements: PubChem BioAssay (NCATS)
# Values without a mark were called inactive. How the calls were made is not given here.
# Test system: HIV-1 nucleocapsid protein NCp7 (binding to TG oligonucleotide)
# Experiment: HIV Nucleocapsid (AID 346);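 further: potency is for inhibitors that block NC binding and lower polarization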
# Details: HIV-1 NC / fluorescein-TGTGTGTG probe, fluorescence polarization
# Procedure, shortened: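 Fluorescence polarization readout: labelled TG4xF oligo (10 nM) with 100 nM nucleocapsid protein, high-salt (250mM NaCl) Hepes pH 7.5 buffer containing zinc and fresh reducing agents. Compounds added by pin tool; incubation 1 hr, room temperature.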
# Potency means the concentration at half of the fitted maximal effect.
row,Compound,Potency
1,COc1cccc(Cn2c(=O)c(-c3ccc(F)c(F)c3)nc3cncnc32)c1,> 20 µM
2,COc1ccc(-c2nc3cncnc3n(-c3ccccc3)c2=O)cc1,> 20 µM
3,Cc1noc(C)c1-c1nccc(NCc2ccccc2)n1,> 20 µM
4,CC(=O)N1CCC2(CC1)CCN(C(c1ccccc1)c1ccccc1)CC2,> 20 µM
5,COc1ccc(CNc2ccnc(-c3ccoc3)n2)c(OC)c1,> 20 µM
6,O=C(Nc1cccc(F)c1)N1CCC2(CC1)CCN(C(=O)c1ccncc1)CC2,> 20 µM
7,Cc1noc(C)c1-c1cncnc1N1CCN(C)CC1,> 20 µM
8,CN1CC[C@@]2(CCCN(C(=O)c3cc(C(F)(F)F)cc(C(F)(F)F)c3)C2)C1,> 20 µM
9,O=C(Nc1ccccc1)N1CC[C@@]2(CCCN(C(=O)c3ccncc3)C2)C1,> 20 µM
10,CS(=O)(=O)N1CCC2(CCCN(Cc3ccc(C#N)cc3)C2)CC1,> 20 µM
11,COC(=O)N1CCC2(CCN(C(=O)Nc3ccc(OC)cc3)CC2)CC1,> 20 µM
12,Cc1cnc(CNc2cc(-c3ccccc3C)ncn2)cn1,> 20 µM
13,CN1CCN(c2ncc3nc(-c4ccccc4)c(=O)n(C)c3n2)CC1,> 20 µM
14,COc1ccc(C(=O)N2CCC[C@@]3(CCN(c4ccncc4)C3)C2)cc1,> 20 µM
15,FC(F)(F)c1ccccc1-c1nc(NCc2cccnc2)c2ccccc2n1,> 20 µM
16,N#CCCn1c(=O)c(-c2ccccc2)nc2cnc(Oc3ccccc3)nc21,> 20 µM
17,Cc1noc(C)c1-c1cc(N2CCNCC2)ncn1,> 20 µM
18,COc1cccc(-c2nccc(N(C)Cc3ccco3)n2)c1,> 20 µM
19,O=c1c(-c2cccc(F)c2)nc2cncnc2n1C1CC1,> 20 µM
20,COCCn1c(=O)c(-c2ccc(F)cc2)nc2cnc(N(C)C)nc21,> 20 µM
21,Cn1cccc1C(=O)N1CCC2(CCN(C(=O)Nc3ccccc3)CC2)CC1,> 20 µM
22,CN(C)C(=O)c1ccc(-c2ccc3ncnc(Nc4ccccc4)c3c2)cc1,> 20 µM
23,O=C(c1cccc(F)c1)N1CCC2(CC1)CCN(c1ncccn1)CC2,> 20 µM
24,CN(C)C(=O)c1ccc(-c2cc(NCc3ccccc3)ncn2)cc1,> 20 µM
25,COc1ccc(NC(=O)N2CC[C@@]3(CCCN(C(=O)c4csnn4)C3)C2)cc1,> 20 µM
